Bioassay records from PubChem BioAssay.
Most compounds without a hit are left out; they make up all but 11% or so of the library.
INS promoter inh: inhibitors of insulin promoter-driven GFP, primary screen, imaging, TRM-6 cells (human fetal islet line), eGFP reporter, cell count; reporter expression induced with tamoxifen; actives 0.9% (n = 130,000); inhibition, % at 2 µM; AID 1273, 2008;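 active = inhibition above the mean plus 3 SD, with well images judged a real hit on visual review, cut at about 60% in these data, passing the limit was not always enough; inconclusive = inhibition over the cutoff but images rejected on review; inactive = inhibition not above the cutoff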
WT yeast gro inh: growth inhibition of WT strain, primary screen, mitochondrial fusion inhibitor project, WT and mutant strains, chemical genetic; mitochondrial fusion phenotypic screen; inhibition, % at 10 µM; actives 2.1% (n = 190,000); AID 1362, 2008; in the data active = inhibition above about 58%; tested in S. cerevisiae
L major viab: Leishmania major promastigote growth inhibition, primary screen. Leishmania major promastigotes, resazurin fluorescence viability. actives 9% (n = 200,000). inhibition, % at 10 µM. AID 1063, 2008; in the data active = inhibition above about 50%;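 note: promastigotes grown with compound for 44 hours at 28 °C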
Insulin prom up: insulin promoter activators in MIN6 cells, imaging, high-content screening, mouse beta cells; MIN6 insulin promoter-GFP reporter; hits give high values; z-score at 5 µM; actives 0.3% (n = 190,000);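 active = z-score above 3 at 5 µM with at least 500 cells counted in the well; inconclusive = wells under 500 cells, flagged as cytotoxic or low count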
Autophagy HCS: autophagy modulators in MEF cells, primary screen, imaging, high-content, MEF GFP-LC3; actives 0.98% (n = 190,000); MEF GFP-LC3 puncta imaging; test concentration mostly 10 µM; calls only at 10 µM (by protocol); AID 463193, 2010;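 active = percentage of spot-positive cells more than 3 SD above its plate mean, without a fluorescence outlier flag or 80% toxicity; inconclusive = no clear call, values can overlap the other calls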;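 note: spot-positive cell cutoff set from DMSO-treated cells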
An asterisk follows results filed as active.

Screening S=C(NCc1cccnc1)Nc1ccc(Oc2ccc(Cl)cc2)cc1 returned Insulin prom up 0.34.
`COc1ccc(NC(=O)C(c2ccc(OC)cc2)N(C)C(=O)CNC(C)=O)cc1` (stereo unspecified) gave INS promoter inh 77*, WT yeast gro inh 1, L major viab 6, Insulin prom up 1.5 and Autophagy HCS inactive.
For CCOC(=O)C1CCCN(C(=O)c2ccc(Cn3c(=S)[nH]c4cc(C(=O)OC)ccc4c3=O)cc2)C1 (stereo unspecified) the results were INS promoter inh 67, WT yeast gro inh -3, L major viab 13, Insulin prom up -0.16 and Autophagy HCS inactive.
`Nc1ccc(S(=O)(=O)N2CCCC2)cc1Cl` gave Insulin prom up -0.12.
CCN(CC)CCCNC(=O)c1sc2nc(-c3ccc(F)cc3)cn2c1C was read as WT yeast gro inh -5, L major viab 48, Insulin prom up 0.67 and Autophagy HCS active.
`COc1cc(CN2CCN(c3ccccc3F)CC2)c([N+](=O)[O-])cc1OC` gave INS promoter inh 53, WT yeast gro inh -5, L major viab 42, Insulin prom up 0.01 and Autophagy HCS inactive.
`COc1ccc(OC)c2[nH]c(=O)c(CCNC(=O)c3ccc(S(=O)(=O)N(C)C)cc3)cc12` gave INS promoter inh 91*, WT yeast gro inh 5, L major viab 0, Insulin prom up -0.11 and Autophagy HCS inactive.
COc1cccc(-c2nc(-c3ccccn3)no2)c1 was read as INS promoter inh 11, WT yeast gro inh 79*, L major viab 12, Insulin prom up 0.12 and Autophagy HCS inactive.
Cc1ccc(C)c(Nc2ncnc(N)c2[N+](=O)[O-])c1 was read as INS promoter inh 18, WT yeast gro inh -8, L major viab 61*, Insulin prom up 0.65 and Autophagy HCS inactive.
`COc1cccc(-c2nc(=S)c3c(o2)CCCC3)c1` gave INS promoter inh -38, WT yeast gro inh 68*, L major viab -3, Insulin prom up -0.43 and Autophagy HCS inactive.
COc1ccc(N2CCN(C(=O)c3cc4c(-c5cccc(OC)c5)nn(C)c4s3)CC2)cc1 was read as WT yeast gro inh 29, L major viab 62*, Insulin prom up -1.4 and Autophagy HCS active.
Screening COc1ccc(-c2ccc3c(N)c(C(=O)c4ccc(OC)c(OC)c4)sc3n2)cc1 returned INS promoter inh -38, WT yeast gro inh -18, L major viab -2 and Autophagy HCS active.
For CCSc1ccccc1C(=O)N1CCN(c2ccc([N+](=O)[O-])cc2)CC1 the results were WT yeast gro inh -22, L major viab 4, Insulin prom up -2.1 and Autophagy HCS inactive.
Cc1cc(C)c(OCC(=O)Nc2ccc3c(c2)OCO3)cc1C was read as INS promoter inh 25, WT yeast gro inh 3, L major viab 80*, Insulin prom up -0.68 and Autophagy HCS inactive.
S=C(Nc1ccc(Cl)cc1)NC1CC2CCCC(C1)N2C1CCCC1 (stereo unspecified) was read as INS promoter inh -10, WT yeast gro inh 21, L major viab 77* and Autophagy HCS inactive.
Screening COc1cc2nc(CN3CCC(C(O)(c4ccccc4)c4ccccc4)CC3)[nH]c(=O)c2cc1OC returned WT yeast gro inh -5, L major viab 23, Insulin prom up -0.37 and Autophagy HCS inactive.
For CSc1ccccc1OC1CCN(Cc2ccccc2)CC1 the results were INS promoter inh -22, WT yeast gro inh -2, L major viab 30, Insulin prom up -0.16 and Autophagy HCS inactive.
Cc1ccc(N=N/C(=C\O)C(=O)c2ccc(Cl)cc2)cc1 was read as INS promoter inh -7, WT yeast gro inh 97*, L major viab 91*, Insulin prom up -1.4 and Autophagy HCS inactive.
For O=C(O)c1cc(Cl)c(Cl)cc1C(=O)N1CCOCC1 the results were INS promoter inh -30, WT yeast gro inh 3, L major viab -7, Insulin prom up 0.2 and Autophagy HCS inactive.
`COc1ccc([N+](=O)[O-])cc1NC(=O)C(C)Sc1nc(C)c(C)c(C)n1` (stereo unspecified) gave INS promoter inh 15, WT yeast gro inh -16, L major viab 47, Insulin prom up -0.34 and Autophagy HCS inactive.
Screening CCOC(=O)c1cc2c(ccn2C)n1Cc1cc(C)ccc1C returned INS promoter inh -91, WT yeast gro inh 67*, L major viab 93*, Insulin prom up -0.48 and Autophagy HCS inactive.
O=C(/C=C/c1cccc(OCc2ccccc2)c1)c1cccnc1 was read as WT yeast gro inh -12, L major viab 100*, Insulin prom up -0.24 and Autophagy HCS inactive.
